Test results as given in PubChem BioAssay AID1159580 (chemical genetic matrix, 2015).
“And” between values parts separate entries of the source, which are not always exact repeats. Equal values may be shown once. Among all 5,500 compounds or so, about 2,000 (36%) were called active. About 18% were inconclusive and are not listed. Cut-off read from the data, not from the text of the source: active = normalized growth mostly below about 0.91 (no sharp cut-off); inconclusive = no clear call, values can overlap the other calls; inactive = mostly above about 0.92. The list shows a part of the results.

Assay: chemical genetic growth profiling, strain panel (AID 1159580);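 note: tested at 20 µM; growth read once vehicle control cultures reached saturation at 30 °C; 1 = growth at the plate median or of vehicle wells; lower values mean less growth of the strain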
Conditions: growth OD

Measured: normalized growth

NCCCNCCSP(=O)(O)O
inactive: S. cerevisiae deletion strains, locus YJR075W, strain HOC1, hits give low values 1.01 | S. cerevisiae deletion strains, locus YKL009W, strain mrt4, hits give low values 0.969 | S. cerevisiae deletion strains, locus YKL068W, hits give low values 0.982 | S. cerevisiae deletion strains, locus YKL085W, strain MDH1 (second series), hits give low values 0.985 | S. cerevisiae deletion strains, locus YKL085W, strain MDH1, hits give low values 0.985 | S. cerevisiae deletion strains, locus YKL160W, strain elf1, hits give low values 0.963 | S. cerevisiae deletion strains, locus YKL190W, strain CNB1, hits give low values 0.988 | S. cerevisiae deletion strains, locus YKR001C, strain vps1, hits give low values 0.986 | S. cerevisiae deletion strains, locus YKR026C, strain gcn3, hits give low values 0.984 | S. cerevisiae deletion strains, locus YKR091W, strain srl3, hits give low values 0.969 | S. cerevisiae deletion strains, locus YLL001W, strain dnm1, hits give low values 0.954 | S. cerevisiae deletion strains, locus YLL026W, hits give low values 0.972 | S. cerevisiae deletion strains, locus YLL041C, strain sdh2, hits give low values 0.983 | S. cerevisiae deletion strains, locus YLR027C, strain aat2, hits give low values 0.964 | S. cerevisiae deletion strains, locus YLR039C, strain RIC1, hits give low values 0.974 | S. cerevisiae deletion strains, locus YLR058C, strain SHM2, hits give low values 0.989 | S. cerevisiae deletion strains, locus YLR102C, strain apc9, hits give low values 0.992 | S. cerevisiae deletion strains, locus YLR221C, strain rsa3, hits give low values 0.952 | S. cerevisiae deletion strains, locus YLR258W, strain gsy2, hits give low values 0.994 | S. cerevisiae deletion strains, locus YLR262C, strain YPT6 (second series), hits give low values 0.96 | S. cerevisiae deletion strains, locus YLR262C, strain YPT6, hits give low values 0.973 | S. cerevisiae deletion strains, locus YLR268W, strain sec22, hits give low values 0.995 | S. cerevisiae deletion strains, locus YLR320W, strain mms22, hits give low values 0.961 | S. cerevisiae deletion strains, locus YLR330W, strain CHS5, hits give low values 0.989 | S. cerevisiae deletion strains, locus YLR342W, strain FKS1 (second series), hits give low values 0.975 | S. cerevisiae deletion strains, locus YLR342W, strain FKS1, hits give low values 0.979 | S. cerevisiae deletion strains, locus YLR357W, strain rsc2, hits give low values 0.957 | S. cerevisiae deletion strains, locus YLR370C, strain arc18, hits give low values 0.969 | S. cerevisiae deletion strains, locus YLR371W, strain rom2, hits give low values 0.974 | S. cerevisiae deletion strains, locus YLR384C, strain iki3, hits give low values 0.96 | S. cerevisiae deletion strains, locus YLR418C, strain cdc73, hits give low values 1.01 | S. cerevisiae deletion strains, locus YML016C, strain PPZ1, hits give low values 0.99 | S. cerevisiae deletion strains, locus YML032C, strain rad52, hits give low values 0.978 | S. cerevisiae deletion strains, locus YML120C, strain ndi1, hits give low values 0.964 | S. cerevisiae deletion strains, locus YML124C, strain tub3, hits give low values 0.991 | S. cerevisiae deletion strains, locus YMR058W, strain fet3, hits give low values 0.976 | S. cerevisiae deletion strains, locus YMR078C, strain ctf18, hits give low values 0.981 | S. cerevisiae deletion strains, locus YMR125W, strain sto1, hits give low values 0.975 | S. cerevisiae deletion strains, locus YMR129W, hits give low values 0.99 | S. cerevisiae deletion strains, locus YMR205C, strain PFK2, hits give low values 0.937 | S. cerevisiae deletion strains, locus YMR223W, strain ubp8, hits give low values 0.973 | S. cerevisiae deletion strains, locus YMR231W, strain pep5, hits give low values 0.978 | S. cerevisiae deletion strains, locus YMR263W, strain SAP30, hits give low values 0.997 and 0.98 | S. cerevisiae deletion strains, locus YMR307W, strain GAS1, hits give low values 0.974 | S. cerevisiae deletion strains, locus YNL067W, strain RPL9B, hits give low values 0.984 | S. cerevisiae deletion strains, locus YNL071W, strain lat1, hits give low values 0.983 | S. cerevisiae deletion strains, locus YNL128W, strain TEP1, hits give low values 1.01 and 1 | S. cerevisiae deletion strains, locus YNL153C, strain GIM3, hits give low values 1.01 and 0.993 | S. cerevisiae deletion strains, locus YNL175C, strain NOP13, hits give low values 1.01 | S. cerevisiae deletion strains, locus YNL197C, strain WHI3, hits give low values 1 | S. cerevisiae deletion strains, locus YNL209W, strain ssb2, hits give low values 0.981 | S. cerevisiae deletion strains, locus YNL224C, strain SQS1, hits give low values 0.988 | S. cerevisiae deletion strains, locus YNL233W, strain BNI4, hits give low values 0.997 | S. cerevisiae deletion strains, locus YNL248C, strain rpa49, hits give low values 0.977 | S. cerevisiae deletion strains, locus YNL250W, strain rad50, hits give low values 0.981 | S. cerevisiae deletion strains, locus YNL271C, strain bni1, hits give low values 0.994 | S. cerevisiae deletion strains, locus YNL298W, strain CLA4, hits give low values 0.988 | S. cerevisiae deletion strains, locus YNL307C, strain MCK1, hits give low values 0.989 | S. cerevisiae deletion strains, locus YNL322C, strain KRE1 (second series), hits give low values 0.956 | S. cerevisiae deletion strains, locus YNL322C, strain KRE1, hits give low values 1 | S. cerevisiae deletion strains, locus YNR049C, strain mso1, hits give low values 0.963 | S. cerevisiae deletion strains, locus YNR052C, strain pop2, hits give low values 0.986 | S. cerevisiae deletion strains, locus YOL006C, strain TOP1, hits give low values 1.02 | S. cerevisiae deletion strains, locus YOL012C, strain htz1 0.741 | S. cerevisiae deletion strains, locus YOL147C, strain pex11, hits give low values 0.988 | S. cerevisiae deletion strains, locus YOR001W, strain rrp6, hits give low values 1.02 | S. cerevisiae deletion strains, locus YOR061W, strain CKA2, hits give low values 1 | S. cerevisiae deletion strains, locus YOR069W, strain VPS5, hits give low values 0.995 | S. cerevisiae deletion strains, locus YOR070C, strain gyp1, hits give low values 0.982 | S. cerevisiae deletion strains, locus YOR080W, strain dia2, hits give low values 0.968 | S. cerevisiae deletion strains, locus YOR083W, strain WHI5 (second series), hits give low values 1.01 | S. cerevisiae deletion strains, locus YOR083W, strain WHI5, hits give low values 0.96 | S. cerevisiae deletion strains, locus YOR106W, strain vam3, hits give low values 0.931 | S. cerevisiae deletion strains, locus YOR136W, strain idh2, hits give low values 0.992 | S. cerevisiae deletion strains, locus YOR144C, strain elg1, hits give low values 0.982 | S. cerevisiae deletion strains, locus YOR184W, strain ser1, hits give low values 0.962 | S. cerevisiae deletion strains, locus YOR265W, strain rbl2, hits give low values 0.984 | S. cerevisiae deletion strains, locus YOR270C, strain vph1, hits give low values 0.924 | S. cerevisiae deletion strains, locus YOR290C, strain snf2, hits give low values 0.965 | S. cerevisiae deletion strains, locus YOR316C, strain cot1, hits give low values 0.977 | S. cerevisiae deletion strains, locus YPL051W, strain arl3, hits give low values 0.987 | S. cerevisiae deletion strains, locus YPL055C, strain LGE1, hits give low values 1.02 and 0.958 | S. cerevisiae deletion strains, locus YPL078C, strain atp4, hits give low values 0.971 | S. cerevisiae deletion strains, locus YPL106C, strain sse1, hits give low values 0.954 | S. cerevisiae deletion strains, locus YPL240C, strain hsp82, hits give low values 0.993 | S. cerevisiae deletion strains, locus YPL241C, strain CIN2, hits give low values 0.998 and 0.991 | S. cerevisiae deletion strains, locus YPR119W, strain clb2, hits give low values 0.995 | S. cerevisiae deletion strains, locus YPR141C, strain kar3, hits give low values 0.976 | S. cerevisiae deletion strains, locus YPR163C, strain tif3, hits give low values 0.986 | S. cerevisiae deletion strains, locus YPR167C, strain met16, hits give low values 0.995 | S. cerevisiae deletion strains, strain wtn01, hits give low values 0.99 | S. cerevisiae strains, strain wild type, hits give low values 0.977
